Test [1] can be described thus: Cell Viability - SK-N-SH (AID 435; calls by dose curve; note: potency is the fitted concentration of half-maximal effect). The following applies: SK-N-SH neuroblastoma cell viability qHTS. The essentials: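 Human neuroblastoma line, 40 h exposure at 37 °C, ATP quantified via luciferase luminescence; DMSO and 100 uM tamoxifen define 0 and 100% inhibition for AC50 fitting.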
In general terms: qHTS replaces the single test concentration by a dilution series.

A short description of test [2]: Cell Viability - H-4-II-E (AID 543). Note: nearly all actives have a fitted effect of over 35% in size. Note: potency is the fitted concentration of half-maximal effect. The essentials:
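qHTS, rat hepatoma H-4-II-E, 1500 cells/well; 40 hr compound exposure, 37 °C; CellTiter-Glo ATP luminescence after 20 min RT; AC50 by standard Hill fit.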

A short description of test [3]: Cell Viability - Renal Proximal Tubule (AID 545).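 For activity change, negative = cytotoxicity: 0% = DMSO only and -100% = 100 µM tamoxifen.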 Note: nearly all actives have a fitted effect of over 40% in size. Note: potency is the fitted concentration of half-maximal effect. The following applies: renal proximal tubule cells viability, primary cells of rat origin; activity change, negative = cytotoxicity: at 91.7 µM (top of the series). The essentials:
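In this qHTS format, normal rat kidney-derived proximal tubule cells in complete culture medium receive compound titrations, then sit 40 hours at 37 °C before luciferase-based ATP quantitation; potency is reported as AC50 from concentration-response curves.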

A short description of test [4]: Cell Viability - LYMP2-001 (AID 921).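 Note: cells exposed to compound for 24 h at 37 °C; 0% = DMSO only and full inhibition = tetraoctylammonium bromide control wells; nearly all actives have a fitted effect of over 70% in size.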 The essentials: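 A lymphoblastoid cell line of human origin was treated with library compounds across a concentration series for 24 hours, and viable cell number was estimated from ATP-driven luciferase light output. Hill modeling gave AC50.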
Test [5] can be described thus: MultiTox-Fluor Cytotoxicity Assay - LYMP1-001 - Live Cells (AID 947).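 Note: 0% = DMSO only and full inhibition = tetraoctylammonium bromide control.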
Test [6] is described as follows: MultiTox-Fluor Cytotoxicity Assay - LYMP1-002 - Dead Cells (AID 960). Note: nearly all actives have a fitted effect of over 60% in size. Note: potency is the fitted concentration of half-maximal effect. The essentials: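 Readout: fluorescence at 485/520 from cell-impermeant bis-AAF-R110 cleaved by proteases leaking from damaged cells. LYMP1-002 lymphoblastoid line, 16 hr compound treatment at 37 C, concentration-response in qHTS format; Hill-equation AC50 values.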
The nature of test [7]: Cell Viability - LYMP1-003 - Assay at 40 hr (AID 964). Note: % is set by controls: 0 for no effect and ±100 for the full control effect; nearly all actives have a fitted effect of over 60% in size. The essentials: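 LYMP1-003 lymphoblastoid cells, 2500/well; 5 hr preincubation, 40 hr compound exposure, 37 C; CellTiter-Glo 30 min RT; luminescence; Hill-fit AC50. Positive control tetraoctylammonium bromide.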
A short description of test [8]: Cell Viability - LYMP2-004 (AID 966).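 Note: cells exposed to compound for 24 h; plate controls were DMSO only for no effect and tetraoctylammonium bromide control for full effect; nearly all actives have a fitted effect of over 65% in size.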 The essentials: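 Luminescent ATP read-out (CellTiter-Glo, 30 min RT) after 24 hr compound exposure at 37 C; 2500 lymphoblastoid cells/well, complete medium. Decrease in ATP = cytotoxicity; AC50 from standard Hill model.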
A short description of test [9]: Cell Viability - LYMP2-009 (AID 968).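 Note: cells exposed to compound for 24 h at 37 °C; 0% = DMSO alone and the full-kill end = tetraoctylammonium bromide at 92 µM; nearly all actives have a fitted effect of over 55% in size.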
Test [10] in a line: Cell Viability - LYMP2-015 (AID 971).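 Note: cells exposed to compound for 24 h; 0% = DMSO only and full effect = 92 µM tetraoctylammonium bromide; nearly all actives have a fitted effect of over 55% in size.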 The essentials: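 qHTS cytotoxicity: 2500 cells/well, 5 hr 37 C, compound 24 hr 37 C, CellTiter-Glo 30 min RT, luminescence. Loss of ATP = toxicity; AC50 via standard Hill fit.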
The nature of test [11]: Cell Viability - LYMP2-017 (AID 972).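 Note: cells exposed to compound for 24 hours at 37 °C; % is set by controls: 0 for no effect and ±100 for the full control effect; nearly all actives have a fitted effect of over 55% in size.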 A digest of the protocol:
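Luminescent ATP read-out (CellTiter-Glo, 30 min RT) reports viable cell number. Cells: human lymphoblastoid line, 2500 per well, 5 hr preincubation, 24 hr compound exposure at 37 C. AC50 is derived from qHTS concentration-response data using the standard Hill model.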

Test [12] can be described thus: Cell Viability - LYMP2-019 (AID 973).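 Note: cells exposed to compound for 24 h at 37 °C; 0% = DMSO alone and full effect = 92 µM tetraoctylammonium bromide; nearly all actives have a fitted effect of over 55% in size.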 A digest of the protocol:
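qHTS, 1536-well; 2500 cells/well; 5 hr pre-incubation, 24 hr compound exposure, 37 C; CellTiter-Glo added, 30 min RT; luminescence read; AC50 via standard Hill equation.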

Test [13] in a line: Cell Viability - LYMP2-010 (AID 981). The essentials: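 qHTS cytotoxicity, 1536-well: 2500 cells/well, 5 hr settle, 24 hr compound at 37 C, CellTiter-Glo 30 min RT, luminescence read. Decrease in ATP = toxicity; AC50 via standard Hill equation. Positive control tetraoctylammonium bromide.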
Test [14] addresses Thyroid hormone receptor beta (Homo sapiens) (UniProt P10828). Briefly: qHTS assay for small molecule antagonists of thyroid hormone receptor beta signaling (AID 588547; active = well fitted inhibition curve with a large enough effect in the signal ratio, with a control signal flat, not every such curve was filed as active; the % refers to the signal ratio;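 note: cells stimulated with 0.4 nM T3 agonist during compound exposure; % is set by controls: 0 for no effect and ±100 for the full control effect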). The following applies: TR-UAS-bla HEK293, beta-lactamase ratio, antagonist mode, 18 h. A digest of the protocol:
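TR-UAS-bla GripTite HEK293 cells in 2% charcoal/dextran FBS medium were preincubated 4 h at 37 C, given compound (0.59 nM to 92 uM) plus 0.4 nM T3 (final) for 18 h, then CCF4 for 2 h at RT; Hill fit gave IC50.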

A short description of test [15]: qHTS assay for small molecule disruptors of the mitochondrial membrane potential - 5 hr assay (AID 651755; calls by dose curve; note: % is set by controls: 0 for no effect and ±100 for the full control effect; nearly all actives have a fitted effect of over 40% in size). The essentials:
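Seed HepG2 overnight, add compound, incubate 5 hr at 37C and 5% CO2, stain 30 min with Mito-MPS, then measure monomer (490/535 nm) and aggregate (540/590 nm) fluorescence.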

Test [16] can be described thus: qHTS assay for small molecule agonists of the antioxidant response element (ARE) signaling pathway measured by Nrf2-dependant transcriptional activity (AID 720636; active = well fitted curve in the direction sought with a large enough effect in the repeat runs; an effect the other way counts as inactive or inconclusive;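 note: HepG2 cells with an ARE-driven luciferase reporter; % of control where 0% means no effect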). The essentials:
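Nrf2-dependent transcription is measured in ARE-luc HepG2 cells: compound is applied for 16 hr at 37 C after a 6 hr attachment period, and luciferase activity is quantified by luminescence using ONE-Glo.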

The target of test [17] is Nuclear receptor subfamily 1 group I member 2 (Rattus norvegicus) (UniProt Q9R1A7). Put plainly: qHTS assay for small molecule activators of the rat pregnane X receptor (rPXR) signaling pathway (AID 651751; call rule not given here; note: 0% is about no effect). To be noted: rPXR reporter cells, luciferase (One-Glo), 24 h.
The nature of test [18]: Cell Viability - N2a (AID 540).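 Note: plate controls were DMSO alone for no effect and tamoxifen control for full effect; nearly all actives have a fitted effect of over 45% in size.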 To be noted: N2a mouse neuroblastoma cell viability; activity change, negative = cytotoxicity: at 92.2 µM (top of the series). The essentials: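 N2a mouse neuroblastoma, 1500 cells/well, 5 hr settle; compound 40 hr, 37 °C; CellTiter-Glo 20 min RT; luminescence; Hill-fit AC50.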
Test [19] can be described thus: qHTS assay for small molecule agonists of retinoid X receptor alpha signaling (AID 588544; calls by dose curve; note: potency is the fitted concentration of half-maximal effect). The following applies: HEK293T RXRa-UAS-bla, beta-lactamase reporter, 18 h; 530 nm emission.
In test [20] the target is Retinoic acid receptor RXR-alpha (Homo sapiens) (UniProt P19793). The test is described as above.

Records with an inconclusive call do not appear. Active and inactive are the calls of the source. Unless noted, calls come from the whole dose curve; as a rule, active = well fitted curve in the direction sought with a large enough effect; inconclusive = small, poorly fitted or top-dose-only effect, or another doubt; inactive = no such curve, though single readings can be large; an effect the other way counts as inactive or inconclusive. Some results are limits rather than exact numbers.

Consider six compounds from PubChem BioAssay (NCATS).

Thyroid hormone receptor beta (Homo sapiens), sequence (P10828 whole entry, looked up): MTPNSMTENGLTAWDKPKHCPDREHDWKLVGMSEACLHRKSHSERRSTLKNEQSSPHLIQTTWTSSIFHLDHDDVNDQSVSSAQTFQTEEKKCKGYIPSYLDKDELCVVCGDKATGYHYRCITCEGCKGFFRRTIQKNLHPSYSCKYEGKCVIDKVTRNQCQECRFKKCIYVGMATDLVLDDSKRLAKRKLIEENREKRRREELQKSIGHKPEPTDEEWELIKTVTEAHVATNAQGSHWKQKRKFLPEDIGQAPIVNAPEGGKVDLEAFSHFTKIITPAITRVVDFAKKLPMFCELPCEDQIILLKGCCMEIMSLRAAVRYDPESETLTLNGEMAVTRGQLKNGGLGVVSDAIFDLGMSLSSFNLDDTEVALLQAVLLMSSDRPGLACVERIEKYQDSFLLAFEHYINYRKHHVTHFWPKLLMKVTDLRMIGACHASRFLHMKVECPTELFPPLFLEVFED
Nuclear receptor subfamily 1 group I member 2 (Rattus norvegicus), sequence (Q9R1A7 whole entry, looked up): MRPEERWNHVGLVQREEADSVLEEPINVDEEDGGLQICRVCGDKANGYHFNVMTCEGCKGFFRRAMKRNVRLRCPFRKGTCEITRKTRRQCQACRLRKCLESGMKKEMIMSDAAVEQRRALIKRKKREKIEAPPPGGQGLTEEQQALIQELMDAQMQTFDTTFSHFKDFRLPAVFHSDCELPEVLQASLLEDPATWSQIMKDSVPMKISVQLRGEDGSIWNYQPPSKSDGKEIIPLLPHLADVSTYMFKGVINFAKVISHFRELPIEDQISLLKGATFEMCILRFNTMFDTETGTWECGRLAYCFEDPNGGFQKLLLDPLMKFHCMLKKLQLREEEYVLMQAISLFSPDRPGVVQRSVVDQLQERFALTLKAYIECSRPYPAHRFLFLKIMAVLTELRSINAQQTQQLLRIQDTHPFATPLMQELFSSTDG
Retinoic acid receptor RXR-alpha (Homo sapiens), sequence (P19793 whole entry, looked up): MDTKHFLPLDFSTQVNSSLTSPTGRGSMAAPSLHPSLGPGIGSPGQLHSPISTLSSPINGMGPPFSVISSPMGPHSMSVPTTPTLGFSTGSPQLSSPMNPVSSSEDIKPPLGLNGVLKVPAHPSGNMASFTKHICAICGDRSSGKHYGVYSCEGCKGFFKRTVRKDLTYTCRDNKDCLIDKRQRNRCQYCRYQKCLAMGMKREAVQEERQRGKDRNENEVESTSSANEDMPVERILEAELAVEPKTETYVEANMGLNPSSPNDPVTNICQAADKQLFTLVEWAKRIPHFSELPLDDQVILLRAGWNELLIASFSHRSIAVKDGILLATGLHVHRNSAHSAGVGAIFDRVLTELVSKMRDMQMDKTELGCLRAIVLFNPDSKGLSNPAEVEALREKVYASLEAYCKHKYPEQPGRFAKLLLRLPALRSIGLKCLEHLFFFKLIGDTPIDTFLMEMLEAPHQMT

For the compound `CCc1ccc(C(c2ccc(CC)cc2)C(Cl)Cl)cc1`, in [1], the Potency was > 92 µM (inactive). In addition, the Potency entry in test [2], in test [3], in test [4], in test [5], in [6] and in [7] was “inactive” each time. Further, the Potency result in [8], in [9], in test [10], in test [11], in test [12] and in [13] was “inactive” throughout. Also, the Potency entry in [15] and in [16] was “inactive” throughout. Also, the activity change % (negative = inhibition) in test [14] was 13.5% (inactive). The max response in test [17] was 1.82% (inactive).

In the case of `CCCCCCCC/C=C\CCCCCCCC(=O)N(CCO)CCO`, the activity change, negative = cytotoxicity in [18] was -111% (active). The Potency is 39.8 µM (active) in test [2] and 31.6 µM (active) in [6]. In addition, the Potency entry in [4], in [5], in [7], in [8], in test [9] and in test [10] was “inactive” in each case. In addition, the Potency entry in [11], in test [13], in test [20], in test [15] and in test [16] was “inactive” each time. The max response in test [19] is 13.2%; in test [17], 3.59% (inactive).

Consider `Cc1ccccc1OCC1CO1` (configuration not stated), for which the Potency in [1] is > 92 µM (inactive). In addition, in test [18], the activity change, negative = cytotoxicity was -6.29% (inactive). Besides, the Potency result in [2], in test [3], in [4], in [5], in test [6] and in test [7] was “inactive” each time. Moreover, the Potency result in test [8], in test [9], in test [10], in test [11], in test [12] and in test [13] was “inactive” in each case. The Potency entry in test [20], in [15] and in test [16] was “inactive” each time. The max response in test [19] was 14.4%; in test [17] it was 0.751% (inactive). Also, in [14], the activity change % (negative = inhibition) is -11% (inactive).

`CCCCCCCCOc1ccc(C(=O)O)cc1`: the Potency in test [1] was > 92 µM (inactive); in [20] it was 39.8 µM (active). Also, the activity change, negative = cytotoxicity in test [18] was -7.43% (inactive). In addition, the Potency entry in [2], in test [3], in [4], in test [5], in [6] and in [7] was “inactive” throughout. Moreover, the Potency result in test [8], in test [9], in [10], in test [11], in test [12] and in test [13] was “inactive” throughout. Moreover, the Potency result in test [15] and in test [16] was “inactive” in each case. Also, the figures for the max response in [19] and in [17] were -15.5% and 13.3% (inactive), respectively. Besides, in [14], the activity change % (negative = inhibition) is 10% (inactive).

Turning to `CC(=O)OC(C(=O)c1ccccc1)c1ccccc1` (configuration not stated), the Potency in [1] was > 92 µM (inactive). For the same compound, the activity change, negative = cytotoxicity in [18] was -7.31% (inactive). Besides, the Potency result in test [2], in test [3], in test [4], in test [5], in [6] and in test [7] was “inactive” each time. The Potency result in test [8], in test [9], in test [10], in test [11], in test [12] and in test [13] was “inactive” each time. The Potency entry in test [20], in test [15] and in test [16] was “inactive” each time. Further, the max response was -6.96% in test [19] and 1.59% (inactive) in [17]. The activity change % (negative = inhibition) in [14] was 4.95% (inactive).

On to `C[C@@H]1CC2(OC(O)[C@]3(C)O[C@H]23)O[C@H]2C[C@@]3(C)[C@@H]4CC[C@H]5C(C)(C)C(O[C@@H]6OC[C@@H](O)[C@H](O)[C@H]6O)CC[C@@]56C[C@@]46CC[C@]3(C)[C@@H]12` (some centres not stated), for which the Potency in test [1] was > 92 µM (inactive); in [3] it was 31.6 µM (active). In addition, the activity change, negative = cytotoxicity in [18] is -12.9% (inactive). In addition, the Potency entry in [5], in test [9], in test [10], in test [11] and in [16] was “inactive” throughout. In addition, the max response in [17] was -9.9% (inactive).
